{"source": "PubChem BioAssay (Tox21)", "note": "The source made the active and inactive calls. Where a call stands in place of a potency, no number is given. Calls follow the shape of the full dose curve."}
{"biological_target": "Muscarinic acetylcholine receptor M1 (Homo sapiens) (UniProt P11229)", "sequence (P11229 whole entry, looked up)": "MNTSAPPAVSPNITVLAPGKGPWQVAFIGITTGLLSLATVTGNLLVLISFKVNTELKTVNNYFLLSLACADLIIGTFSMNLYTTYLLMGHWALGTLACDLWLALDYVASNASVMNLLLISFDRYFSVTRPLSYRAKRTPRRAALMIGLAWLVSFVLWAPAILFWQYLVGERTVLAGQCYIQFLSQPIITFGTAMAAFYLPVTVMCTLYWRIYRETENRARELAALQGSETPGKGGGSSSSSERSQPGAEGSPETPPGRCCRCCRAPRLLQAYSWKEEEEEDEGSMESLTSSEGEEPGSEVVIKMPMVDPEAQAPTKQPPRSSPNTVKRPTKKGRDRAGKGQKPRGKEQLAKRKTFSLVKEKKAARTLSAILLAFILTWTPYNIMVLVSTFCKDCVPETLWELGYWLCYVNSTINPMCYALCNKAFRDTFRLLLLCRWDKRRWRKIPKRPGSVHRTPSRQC", "assay": "Cholinergic receptor muscarinic 1 (CHRM1) small molecule agonists, cell-based qHTS assay (AID 1963589); also: nearly all actives have a fitted effect of over 35% in size", "settings": "CHRM1-CHO cells, agonist mode, calcium flux fluorescence; series mostly up to 76.8 µM", "text": "National Center for Advancing Translational Sciences [NCATS]\nDivision of Preclinical Innovation [DPI]\nU.S. Environmental Protection Agency [EPA]\nNational Institutes of Environmental Health Sciences [NIEHS]\nNational Toxicology Program [NTP]\nU.S. Food and Drug Administration [FDA]\nThe CHRM1 is a muscarinic receptor. This receptor plays a crucial role in learning and memory processes and has long been identified as a promising therapeutic target for the improvement of cognitive decline in Alzheimer's disease (AD). The CHRM1-CHO cell line stably expressing human muscarinic acetylcholine receptor M1 (CHRM1) can be used for screening agonists and antagonists of interactions between CHRM1 and its ligands. The CHRM1-CHO Calcium Flux Assay is a homogeneous fluorescence-based assay for detecting the intracellular calcium level using FDSS kinetic plate reader system.\nCHRM1-CHO cells were dispensed at 1000 cells/3uL/well in 1536-well black-clear bottom plates using a Multidrop Dispenser. After the assay plates were incubated at a 37 C/5% CO2 incubator for 18 h, 3 uL of Dye Loading Buffer was transferred to the assay plate by a Flying Reagent Dispenser. The assay plates were incubated at 37 C for 1h. For agonist mode, 23 nL of compounds dissolved in DMSO, positive controls or DMSO only was transferred to the assay plate by a pin tool. […] Each test compound was measured at 15 concentrations in three independent runs."}
{"smiles": "CO[C@]12C[C@@H](COC(=O)c3cncc(Br)c3)CN(C)[C@@H]1Cc1cn(C)c3cccc2c13", "Potency": "inactive"}
{"smiles": "CCN(CC)CCNC(=O)COc1ccc(OC)cc1", "Potency": "inactive"}
{"smiles": "COC(C)(C)OC", "Potency": "inactive"}
{"smiles": "NC(N)=NCCC[C@H](N)C(=O)O", "activation": "-0.347% [at 6.97 µM] (inactive)"}
{"smiles": "CCOCCn1c(N2CCCN(C)CC2)nc2ccccc21", "Potency": "inactive"}
{"smiles": "O=C(O)c1cc(Br)c(O)c(Br)c1", "Potency": "inactive"}
{"smiles": "O=C1CCCC(=O)O1", "Potency": "inactive"}
{"smiles": "O=S(=O)(O)c1cc(Cl)c(Cl)cc1Cl", "Potency": "inactive"}
{"smiles": "CCC(=O)OCCc1ccccc1", "Potency": "inactive"}
{"smiles": "CC(C)(C)CC(C)(C)N", "Potency": "inactive"}
{"smiles": "CCN(CCC#N)c1ccc(N=Nc2c(Cl)cc([N+](=O)[O-])cc2Cl)cc1", "Potency": "inactive"}
{"smiles": "C=CC(C)(CCC=C(C)C)OC(=O)/C=C/c1ccccc1", "note": "(stereo not given)", "Potency": "inactive"}
{"smiles": "Clc1cccc(C(c2ccc3nc[nH]c3c2)n2ccnc2)c1", "note": "(stereo not given)", "Potency": "inactive"}
{"smiles": "CC(CSC(=O)c1ccccc1)C(=O)N1C[C@@H](Sc2ccccc2)C[C@H]1C(=O)O", "note": "(stereo not given in full)", "activation": "-0.159% [at 15.8 µM] (inactive)"}
{"smiles": "CC(C)(C)c1ccc(OC(=O)c2ccccc2O)cc1", "Potency": "inactive"}
{"smiles": "CCCCCCC(C)Nc1ccc(Nc2ccccc2)cc1", "note": "(stereo not given)", "Potency": "inactive"}
{"smiles": "c1ccc(C[n+]2cccc3ccccc32)cc1", "Potency": "inactive"}
{"smiles": "CC(Oc1c(Cl)cccc1Cl)C1=NCCN1", "note": "(stereo not given)", "Potency": "inactive"}
{"smiles": "C1CCCCCCCCCCC1", "activation": "-0.458% [at 15.8 µM] (inactive)"}
{"smiles": "CC(C)N(c1ccccc1)C(C)C", "Potency": "inactive"}
{"smiles": "NC(=O)c1ccccc1", "Potency": "inactive"}
{"smiles": "NNC(=O)CP(=O)(c1ccccc1)c1ccccc1", "Potency": "inactive"}
{"smiles": "O=C1c2ccccc2C(=O)c2cc(S(=O)(=O)O)ccc21", "Potency": "inactive"}
{"smiles": "CCC(C)c1cc(C(C)(C)C)c(O)c(C(C)(C)C)c1", "note": "(stereo not given)", "Potency": "inactive"}
{"smiles": "C[Si](Cl)(c1ccccc1)c1ccccc1", "Potency": "inactive"}
{"smiles": "Nc1ccccn1", "Potency": "inactive"}
{"smiles": "CC(N)=O", "Potency": "inactive"}
{"smiles": "CCN1CCN(C(=O)N[C@@H](C(=O)N[C@@H]2C(=O)N3C(C(=O)O)=C(CSc4nnnn4C)CS[C@H]23)c2ccc(O)cc2)C(=O)C1=O", "Potency": "inactive"}
{"smiles": "CC1(C)CCC[C@]2(C)[C@H]3CCO[C@]3(C)CC[C@@H]12", "Potency": "inactive"}
{"smiles": "CCCCC/C=C\\C=C\\C(=O)OCC", "Potency": "inactive"}
{"smiles": "O=C(O)COc1nn(Cc2ccccc2)c2ccccc12", "Potency": "inactive"}
{"smiles": "CC(S)C(C)S", "note": "(stereo not given)", "Potency": "inactive"}
{"smiles": "CCCC(=O)O[C@]1(C(=O)COC(=O)CC)CC[C@H]2[C@@H]3CCC4=CC(=O)CC[C@]4(C)[C@H]3[C@@H](O)C[C@@]21C", "activation": "5.7% [at 15.8 µM] (inactive)"}
{"smiles": "CCN(Cc1ccccc1)c1ccccc1", "Potency": "inactive"}
{"smiles": "C=Cc1ccncc1", "Potency": "inactive"}
{"smiles": "O=[N+]([O-])c1ccc(Nc2ccc(Nc3ccccc3)c(S(=O)(=O)O)c2)c([N+](=O)[O-])c1", "Potency": "inactive"}
{"smiles": "CCN(CC)CC1CCCCN1CC(=O)N1c2ccccc2C(=O)Nc2cccnc21", "note": "(stereo not given)", "Potency": "inactive"}
{"smiles": "Cc1ccccc1S", "Potency": "inactive"}
{"smiles": "CCN1CCC[C@H]1CNC(=O)c1c(OC)ccc(Br)c1OC", "Potency": "inactive"}
{"smiles": "O=[N+]([O-])c1ccc2ncccc2c1", "Potency": "inactive"}
